Data as given in PubChem BioAssay AID1347426 (Functional Genomics Laboratory (NCATS/FGL), 2020).
Hit rate of the full screen: of about 31,000 sequences, about 1,400 (4.5%) were called active.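 Rule for the calls: active = median seed-adjusted z-score above 1 or below -1; inactive = the rest.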 This excerpt belongs to a sample that is enriched for actives.

Experiment: Novel Modifiers of Survival Motor Neuron (SMN) Protein: Gene Identification via Genome-wide siRNA Screen;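 note: luminescence tracks full-length SMN protein made from the SMN2 reporter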
Conditions: HEK293T SMN2-luciferase reporter, siRNA knockdown, 72 h; actives lie on both sides
Excerpt: Spinal muscular atrophy (SMA) is the most common neuromuscular autosomal recessive disorder and one of the leading genetic causes of infant death. SMA results from mutations inducing loss of function or deletion in the survival of motor neuron-1 gene (SMN1), leading to deficiency of the survival motor neuron (SMN) protein. Although a second nearly identical gene, SMN2, is retained in humans, its expression primarily produces an aberrantly spliced isoform that is largely unstable and quickly degraded. We performed a genome-wide RNAi screen using a cell-based reporter assay to identify genes and pathways that modulate SMN protein stability. The screen identified over 200 genes that led to the greatest increase or decrease in luciferase expression.
Using HEK293T cells stably expressing a luciferase reporter that combines the promoter and splicing based cassettes in tandem with the major portion of the native SMN2 cDNA with luciferase, we performed a genome-wide RNAi screen to identify modulators of SMN protein levels. Luciferase is expressed when full-length SMN protein is generated with luminescence signal proportional to SMN protein levels. Our luciferase-based reporter assay was used to screen Ambion Silencer Select Human Druggable Genome siRNA library (10418 genes, 3 unique siRNAs per gene) using lipid-based reverse transfection.
Briefly, 1 pmol of each siRNA was spotted to a well of a 384-well plate (Corning, Corning, NY) and 20 microL of serum-free DMEM containing […] of Lipofectamine RNAiMax (Life Technologies, Carlsbad, CA) was then added to each well. Transfected cells were maintained at 37 degrees C in 5% CO2 for 72 hours, 20 microL of ONE-Glo Reagent (Promega) was added to wells for luciferase quantification. Raw luminescence reads were normalized to Ambion(R) Silencer(R) Negative Control #2 siRNA, then log10 transformed. A robust statistical measure of median absolute deviation (MAD) to standardize siRNA activities from each screen. Common Seed Analysis was used to help prioritize clean hits as opposed to those appearing to arise from seed based off-target effects. Candidate modulators were defined as the genes having a MAD score greater than 1.0 or less than -1.0.

| Sequence | median seed-adjusted z-score |
| --- | --- |
| GAUGCGAUUUGAUGAGAUATT against EPS15L1 | -0.0511 (inactive) |
| GGUUAUCAAUGACGAGCAATT against EP400 | 1.83 (active) |
| AGAUCAAGCUCCUCAACAATT against KRT4 | 0.336 (inactive) |
| GCCUAGAAGUGGAACGUGUTT against IFT57 | -1.1 (active) |
| GCAGGCUAAUCGCAAUGAATT against ANXA13 | -0.467 (inactive) |
| CGAGACUACUAAAGAAACATT against DDX18 | 0.241 (inactive) |
| GCAGAAGAAAGAACCCGUUTT against DYNC1I1 | -0.716 (inactive) |
| GGUCUUGAAGUGUACCCUATT against ITGAV | 1.17 (active) |
| GGUUCCUUAUUAUAGUCCATT against GPR63 | -0.0154 (inactive) |
| GAGCGACUUUGAUCACCAUTT against PANK2 | 0.121 (inactive) |
| GACCUUACCUCAGACUAGATT against EXOG | 0.746 (inactive) |
| GAAAGGCAGUUUUCGUAAATT against NXF3 | 0.672 (inactive) |
| GGUUCACUUUGAUAGUACUTT against CLCA4 | 0.186 (inactive) |
| GGAACAUCAUUCUACCCAATT against KIF15 | -0.873 (inactive) |
| GCCUUAAGGUAUUCGUGUATT against EXTL1 | 0 (inactive) |
| GCAGCUAUCUCUGUACAGATT against MAPK8IP3 | 0.734 (inactive) |
| CAGUCAAGCUUGGAGUUAATT against SYTL3 | 0.236 (inactive) |
| GUAUCGCAUUUCUACAGCATT against SAMHD1 | -1.33 (active) |
| CAACCAUGUUCAGUAUAGATT against SPINK9 | 0.392 (inactive) |
| CCACUGGGCUAAUUCUACATT against ALPPL2 | 0.331 (inactive) |
| GCUGAUUUUUGCUAAUAAATT against ARL5A | 0 (inactive) |
| GGAGAUCCGUGAUGUAACATT against RUVBL2 | -0.0764 (inactive) |

| Sequence | median seed-adjusted z-score |
| --- | --- |
| GAUUUUGUGCGAUCCAUAATT against CBARA1 | -0.0426 (inactive) |
| GAGAGUAAAUAUGCGAAUATT against ATP8B1 | 0.357 (inactive) |
| GGAUGCUGCUGAGAACUAUTT against PIK3R3 | -1.88 (active) |
| CAUUCCCUGUUGUAAUCAATT against MDH1 | -0.154 (inactive) |
| GGGUCCAACAUUCCGAAUATT against CHD1 | -1.03 (active) |
| GCAUUUGCAAUGAAGGCUATT against DNER | -0.316 (inactive) |
| GGAGAUGCACAACAUCUUATT against PIP4K2B | 0.17 (inactive) |
| GAGUCCCAUUUACAGCUAUTT against PFTK2 | -1.16 (active) |
| GGAGCUCUGUUGUGGAGAATT against FCGRT | -0.00396 (inactive) |
| CCUCCGGAACAAGAACUAATT against ZNF397 | -0.107 (inactive) |
| CGAGAGUUACUUACAAGAATT against RAN | -3.09 (active) |
| GCACCUUGCAGGAUUGGAATT against PEAR1 | 0.071 (inactive) |
| UCACUUUCCCUGUAAAUAUTT against CD84 | 0.629 (inactive) |
| GCACUUAAGGAAUGACAGATT against CDY2A | 0.75 (inactive) |
| GAGCACGACUGAAAAUGUATT against PTS | -0.103 (inactive) |
| UCCAGCAAGUGGCCAAGAATT against DUPD1 | -0.406 (inactive) |
| AGACUUUAAGGAGAAAACATT against YAF2 | 0 (inactive) |
| CAUCAGCUUCCGCAACUUUTT against LRP3 | -1.05 (active) |
| GCACGACUGUUACUGGACUTT against POLRMT | 0.0812 (inactive) |
| GUUCAUCUUGAUUCACAAATT against NOC4L | -0.315 (inactive) |
| GCUUCGUGAGCUUUGAUAATT against BRUNOL5 | 0.333 (inactive) |
| UGCUGGUGUUUAAACCCAUTT against C5AR1 | 0.366 (inactive) |

| Sequence | median seed-adjusted z-score |
| --- | --- |
| GCAUCUUUUGGAGAUCGAATT against TC2N | 0.461 (inactive) |
| AGGAUAUUGUGAUUCAGCATT against POLR2G | -4.19 (active) |
| GCAAGAUGCAUGCUCAUGATT against ZNF142 | 0.111 (inactive) |
| CCCUCGGGAUCACACUUAUTT against MFSD1 | -0.0833 (inactive) |
| GAAUUAACUUCAUGGUGAATT against PPM1K | 0.154 (inactive) |
| GGCUUGCGCAAGAUCAAUATT against ATRNL1 | -0.142 (inactive) |
| GAGUUUAAGCGCAAGCAUATT against HSPA8 | 0.462 (inactive) |
| AAGUUAGUCCUAAAGUGUATT against UCHL1 | -0.421 (inactive) |
| GCUGGGCCGAGUACCUUAATT against PDX1 | 0 (inactive) |
| GACUGGAGAUAUCAAGGAATT against SQLE | -1.14 (active) |
| CCAACCACCAGAUCUAUGATT against LBX1 | -0.36 (inactive) |
| GCUGCUGAAAGAUAUGAAATT against SPCS3 | 0.417 (inactive) |
| GGAGGCAUUUGAAGUUCCATT against FARP1 | -0.487 (inactive) |
| UGAGAAUUGUGGAUCCGGATT against CSTF2 | 0.586 (inactive) |
| GGAUCGGUAUGUAGCAAUATT against HTR2C | -0.115 (inactive) |
| GCGAGGCUGUUAACCCUUATT against PRKCQ | 0.692 (inactive) |
| GAAAGACACUGGGACUCGATT against SNRNP35 | 0.172 (inactive) |
| GCUGCUCACUGUUUCAUGATT against PRSS36 | 0.589 (inactive) |
| GGUGCGGAGAGAUGAGAUATT against PPM1M | 0 (inactive) |
| GGUCACGGAUUGCUUUUUATT against DUS1L | 0.0698 (inactive) |
| GCCUUGUCGAAUUCUGUCATT against FOXO3 | -0.712 (inactive) |
| ACAUCAUGAGGAAUGCUAUTT against UCP3 | 1.23 (active) |

| Sequence | median seed-adjusted z-score |
| --- | --- |
| GAAUGUUAGUAGACGGGUUTT against IKZF5 | 0.399 (inactive) |
| UCACAGAGCCUAUUAUUUUTT against PRKY | 0.168 (inactive) |
| GGUUCAUGACAGACAAGAATT against SHMT1 | 0.179 (inactive) |
| GAGCGGACAUGAUAAGCAUTT against CD302 | 0.0818 (inactive) |
| GGACGACCACGGCUACAUUTT against CRYAA | -1.03 (active) |
| GCAGGUCACGGUUGAUGUATT against FANCA | 0.418 (inactive) |
| GAUCAGGAGUCCUUCAAUATT against RAB1A | 0.395 (inactive) |
| GGGUUGUUUCAAUCUAACATT against HDAC2 | -1.27 (active) |
| GGCAGAACCUAUACCAGAATT against MED6 | -2.15 (active) |
| GGCCUACAGCAACAAUGGATT against PCDH24 | 0.345 (inactive) |
| CCUUGCAACAUGUUCGUGATT against KRIT1 | -0.447 (inactive) |
| GGAGGAUCAAUUUAUCAGATT against VDAC2 | 0.648 (inactive) |
| UGAAGAUGAGGGACCCUAATT against LOXL4 | -0.591 (inactive) |
| GAAUUACUCUGCCUCUAAATT against TAF7 | -0.593 (inactive) |
| CAGCCUUAAUGGACACGAATT against MFGE8 | 0.0367 (inactive) |
| UCAUGAGCCUGAUAAGUGATT against PPP2R5D | 0.848 (inactive) |
| GCCUUGCGCUAAAUCUCGATT against NSD1 | -0.372 (inactive) |
| CUACCGAGAUUUUAGAUGATT against POLE | -1.55 (active) |
| GAGCAUCUUUGAUCGAGAATT against SPINK5 | 0.26 (inactive) |
| AGAGGCUGCGGUUCAAAGATT against PTP4A3 | 0.354 (inactive) |
| CUACUUUUAUCUUGCAUAATT against ZNF264 | 0.617 (inactive) |
| CUGCUGUUGUUACUACCCATT against USF1 | 0.16 (inactive) |

| Sequence | median seed-adjusted z-score |
| --- | --- |
| GGGUUUUAGUAACCUUAGATT against SUCNR1 | 0 (inactive) |
| GAUCAUCCCUUGUCUCUUUTT against CHRNA6 | 0.21 (inactive) |
| GCCUGACUUCGACUGCUCATT against GFER | 0.402 (inactive) |
| GCAGAAUACAAGAGCUUGATT against EID2 | -1.04 (active) |
| AAACAAUGGUUUGUGCAAATT against UCRC | -0.93 (inactive) |
| GAUGCAAACUAGUCCUGAATT against MLC1 | -0.284 (inactive) |
| GCUCAUUGUACAUCUCAGATT against ZNF26 | 0 (inactive) |
| GAUCCGCACGGACUGCUUUTT against ACVRL1 | -0.361 (inactive) |
| CCACCUAGCUUGUAACGAATT against EP400 | 1.83 (active) |
| CCACAUGACUUAUUAUGCATT against DCN | 0.326 (inactive) |
| GCUUUGACCGUGUCCGAAATT against STT3A | 0 (inactive) |
| CGACAAUGUUAAGUUCAUATT against SULT6B1 | 0 (inactive) |
| GGACAAAACUCCUCUCUAUTT against MED27 | -1.62 (active) |
| CGACAUGAUCUCCUACUCATT against ABLIM2 | -0.26 (inactive) |
| GGAUCUCAGUCAAAGGCAUTT against CPZ | -0.0748 (inactive) |
| CCCAGAAGAUUACCUUUGATT against NARG1L | 0.0121 (inactive) |
| GCUCUACGCAAGGAGAUCATT against BATF | -0.0501 (inactive) |
| GAGCGCCUCUAGAAUGUAATT against HMX1 | 1.3 (active) |
| CCCUAUCAAUUUCUAUGGATT against MPP4 | 0.13 (inactive) |
| CCACUGGAAUGGUACUUAUTT against UBR1 | -0.775 (inactive) |
| GAACCGCUACAAGAACAUUTT against PTPN6 | -0.515 (inactive) |
